# Screening data: PubChem, National Center for Advancing Translational Sciences (NCATS)
# HT1080 IDH1KD tx – toxicity to HT-1080 IDH1 knockdown cells (counter line); Potency, µM (doses to about 46.1 µM), for inactives: at the highest dose activity, negative = toxicity, actives largely listed as cytotoxic; HT-1080 IDH1 knockdown viability, ATP luminescence, 48 h; AID 686971; hit rate 2% among 360,000;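 note: potency is the fitted concentration of half-maximal effect; 0% = DMSO wells and -100% = cell-free medium wells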
#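 Using the IDH1-knockdown HT-1080 line run in the same batch and compound series as the NT line, viability after 48 h at 37 °C was determined by CellTiter-Glo luminescence and expressed as % activity.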
# IL-1B inflam inh – blocks inflammasome-driven IL-1 beta release; THP-1 LPS/ATP IL-1B secretion, AlphaLISA, 16 h; active compounds read low; activity change, % at 57.5 µM; hit rate 4.7% among 360,000; AID 743279; in the data active = activity change below about -50%; inconclusive = mostly about -30% to -49%
#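 Secreted IL-1B measured by AlphaLISA bead assay after 16 h compound exposure of THP-1 cells; compounds (final up to 57.5 uM) added 1 h before LPS (250 ng/mL) and ATP (1.25 mM) stimulation; lower signal means less secretion.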
# HT1080-NT tox – kills 2HG-producing HT-1080-NT fibrosarcoma cells | HT-1080-NT fibrosarcoma viability, CellTiter-Glo ATP luminescence, 48 h | Potency, µM (titrated, usually from 46.1 µM), for the others: at the highest dose activity, negative = less viability, usual class: cytotoxic | hit rate 1.6% among 360,000 | AID 686970;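 note: NT is the 2HG producing partner of a matched IDH1 knockdown line; potency is the fitted concentration of half-maximal effect; 0% = DMSO-treated cells and -100% = media-only wells without cells; nearly all actives have a fitted effect of over 55% in size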
#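 HT-1080-NT; 750 cells/well; 5% FBS RPMI; 48 h compound, 37 degrees C; CellTiter-Glo luminescence; curve fitting and curve-class assignment.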
# DT40 TDP1 no CPT – qHTS for Inhibitors of human tyrosyl-DNA phosphodiesterase 1 (TDP1): qHTS in cells in absence of CPT | DT40 Tdp1-/- hTDP1 cells, no CPT, ATP luminescence, 48 h | hit rate 15% among 420,000 | Potency, µM (series often up to 46.2 µM), for the others: at the highest dose activity change, negative = growth inhibition, most hits filed as inhibitors; note: potency is the fitted concentration of half-maximal effect; nearly all actives have a fitted effect of over 55% in size
#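 No-CPT arm: Tdp1-/-;hTDP1 DT40 cells (400/well) plus compounds, incubated ≥48 hr at 37 °C. Readout CellTiter-Glo luminescence.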
# DT40 TDP1 CPT – DT40-hTDP1 cell growth loss with CPT; chicken DT40 Tdp1-/-;hTDP1 cells + 20 nM CPT, ATP luminescence, 48 h; Potency, µM (top dose mostly 46.2 µM), for the others: at the highest dose activity change, negative = growth inhibition, actives largely listed as inhibitors; hit rate 12% among 420,000; AID 686979; note: potency is the fitted concentration of half-maximal effect; nearly all actives have a fitted effect of over 55% in size
#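 Chicken DT40 Tdp1-/- cells stably complemented with human TDP1 were seeded at 400 cells/well in medium containing 20 nM camptothecin, exposed to pin-transferred compounds, and grown at 37 °C for at least 48 hr. Viability was read as ATP luminescence.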
# The depositor's hits bear a star; ? = inconclusive; · = no result given. An excerpt weighted towards active compounds, which were near 19% of everything screened. Unless noted, calls come from the whole dose curve; as a rule, active = well fitted curve in the direction sought with a large enough effect; inconclusive = small, poorly fitted or top-dose-only effect, or another doubt; inactive = no such curve, though single readings can be large; an effect the other way counts as inactive or inconclusive. Unless noted, % is set by controls: 0 for no effect and ±100 for the full control effect.
SMILES,HT1080 IDH1KD tx,IL-1B inflam inh,HT1080-NT tox,DT40 TDP1 no CPT,DT40 TDP1 CPT
CC(=O)Oc1c(Cl)c(N2CCOCC2)c(OC(C)=O)c2ccccc12,-0.1%,62.9,-3.9%,16.4µM*,20.6µM*
CN1CCN(S(=O)(=O)c2cccc(C(=O)Oc3ccc(C(C)(C)C)cc3)c2)CC1,-1.2%,5.1,-0.8%,?,?
CCC1CSC(Nc2ccc(C(=O)/C=C/c3cccc(C)c3)cc2)=N1 (stereo unspecified),?,-87.4*,?,14.6µM*,16.4µM*
CC(NC(=O)Nc1ccc(Cl)c(Cl)c1)C(c1ccccc1)N1CCOCC1 (stereo unspecified),?,-10.7,23.1µM*,?,25.9µM*
CSCCC(c1nc2ccccc2[nH]1)n1c(-c2ccc3ncccc3c2)nc2ccccc21 (stereo unspecified),-14.1%,?,-21.2%,?,?
O=C(NNC(=O)c1cccc2ccccc12)c1ccc2c(c1)OCO2,-1.4%,-11.1,10.0%,?,16.1%
CN(Cc1ccccc1F)c1cc2c(c3c1ccn3C)C1CCC2C1 (stereo unspecified),-9.5%,0.0,-7.8%,23.1µM*,?
CCOc1ccccc1CNC(=O)C1CCN(S(=O)(=O)c2cccc3nonc23)CC1,·,·,·,-21.6%,-26.3%
Cc1ccc(C(C)NC(=S)NCc2ccc(F)cc2)cc1C (stereo unspecified),1.4%,8.7,5.6%,?,?
O=c1c2sc3ccccc3c2n(Cc2cccc(Cl)c2)c(=O)n1Cc1ccco1,·,·,·,23.1µM*,20.6µM*
CCc1cc(C(=O)Nc2cc(S(=O)(=O)N(CC)CC)ccc2N2CCOCC2)sc1C,-13.0%,-13.6,-2.3%,?,20.6µM*
Cc1ccc2nc(N3CCN(c4ccc(F)cc4)CC3)c3nnnn3c2c1,·,·,·,14.6µM*,7.31µM*
CCOc1ccccc1C(=O)NC(C(=O)N(C)c1c(N)n(Cc2ccccc2)c(=O)[nH]c1=O)C(C)C (stereo unspecified),-10.3%,12.9,0.0%,-29.6%,-16.4%
CC(=O)NC(C)c1ccc(Cl)c(Cl)c1 (stereo unspecified),0.0%,-22.8,0.0%,-12.8%,-11.8%
Cc1cc(NC(=O)CCC(=O)N(CC(=O)NC2CCCC2)Cc2ccc(F)cc2)no1,24.7%,7.5,15.6%,-2.6%,-3.6%
COc1ccc(CNC(=O)N2[C@H]3CC[C@@H]2C=C(c2ccc(F)cc2OCc2ccccc2)C3)cc1OC,-2.0%,-13.8,12.7%,7.31µM*,8.2µM*
COc1ccc(OC)c(NC(=O)C2(C)CCN2C(=O)C(C)(C)c2ccccc2)c1 (stereo unspecified),6.1%,-2.6,12.3%,?,?
CN(C)c1ncnc2ccc(-c3cccc(NS(C)(=O)=O)c3)cc12,·,·,·,16.4µM*,20.6µM*
CCC1=NC(c2ccccc2Cl)N(O)C1(C)C (stereo unspecified),26.3%,14.0,2.1%,-3.9%,4.8%
CCOC(=O)N1CCN(CC(=O)Nc2nccs2)CC1,7.9%,8.5,16.3%,0.1%,-0.5%
Cn1nnnc1SCCCNCc1cc(Br)ccc1OCc1ccccc1,·,·,·,10.3µM*,23.1µM*
CCCCC1CCC(C(=O)N(CCC(C)C)c2c(N)n(CCCC)c(=O)[nH]c2=O)CC1 (stereo unspecified),11.3%,-16.0,-0.4%,?,?
O=C(COc1ccccc1/C=C1\SC(=S)NC1=O)Nc1ccc(F)cc1,?,-15.5,?,10.3µM*,?
CC(=O)Oc1ccc(/C=N/NC(=O)c2ccc(N(C)S(=O)(=O)c3ccccc3)cc2)cc1,-12.4%,2.8,-24.9%,?,-0.3%
CN(C)C(=O)CSc1nnc(-c2ccc(F)cc2)c2ccccc12,-3.8%,-0.7,0.5%,?,1.0%
SMILES,HT1080 IDH1KD tx,IL-1B inflam inh,HT1080-NT tox,DT40 TDP1 no CPT,DT40 TDP1 CPT
COc1ccc(N(C(=O)c2snc(C(N)=O)c2N)C(C(=O)NCc2ccccc2)c2ccc(F)cc2)c(OC)c1 (stereo unspecified),?,?,?,?,25.9µM*
COc1cccc(-c2nc(NC3CCCC3)c3ccccc3n2)c1O,?,0.0,?,18.4µM*,?
C/C(=N/Nc1ccnc2cc(Cl)ccc12)c1ccc(N)cc1,?,-9.5,?,18.4µM*,23.1µM*
CCC(C)NS(=O)(=O)c1ccc(-c2csnn2)s1 (stereo unspecified),-2.9%,-1.9,-2.1%,-20.0%,-3.5%
COc1ccc(Oc2ncc3nc(-c4ccc(F)cc4)c(=O)n(Cc4cccs4)c3n2)cc1,·,·,·,-4.0%,12.4%
COc1ccc(NC(=O)C(=O)NCC2CCCN2S(=O)(=O)c2ccc(C)cc2)cc1 (stereo unspecified),0.0517µM*,57.5,0.206µM*,0.0184µM*,0.0058µM*
COc1ccc(/C=C/C(=O)OCC(=O)N(C)c2c(N)n(Cc3ccccc3)c(=O)[nH]c2=O)cc1OC,11.7%,-0.8,8.0%,2.1%,?
Cc1cc(C)cc(Cn2cc(CN3CC(N(C)C)CS3(=O)=O)nn2)c1 (stereo unspecified),1.0%,5.0,17.2%,-12.8%,2.1%
COc1ccc(SCc2noc(C(=O)NC(C)C)c2C(=O)O)cc1,-10.6%,14.9,-5.3%,4.6%,-12.1%
O=C(NCc1ccco1)c1ccc(CS(=O)Cc2ccc(Cl)cc2)o1 (stereo unspecified),-2.4%,-17.5,-4.3%,-3.6%,-2.3%
Cc1[nH]c2ccccc2c1SCCNC(=O)c1ccc(Br)o1,-10.5%,-81.9*,-12.5%,?,-16.5%
O=C(CCCc1nc(-c2ccc(Cl)cc2)no1)N1CCOCC1,-23.3%,10.6,-18.6%,16.4µM*,23.1µM*
Cc1c(N)nc([C@H](CC(N)=O)NC[C@H](N)C(N)=O)nc1C(=O)N[C@H](C(=O)N[C@H](C)[C@@H](O)[C@H](C)C(=O)N[C@H](C(=O)NCCc1nc(-c2nc(C(=O)NCCCCN=C(N)N)cs2)cs1)[C@@H](C)O)[C@@H](O[C@@H]1O[C@@H](CO)[C@@H](O)[C@H](O)[C@@H]1O[C@H]1O[C@H](CO)[C@@H](O)[C@H](OC(N)=O)[C@@H]1O)c1cnc[nH]1,·,·,·,0.944µM*,1.19µM*
C=C(Br)Cn1c(CC(C)C)nc2ccccc21,0.7%,0.0,1.3%,9.2µM*,11.6µM*
CC1(Cc2ccc(Cl)cc2)C(=O)Nc2ccc(-c3cccnc3)cc21 (stereo unspecified),-24.9%,36.0,-6.1%,11.6µM*,13µM*
CCCCNC(=O)c1nn2c(C(F)(F)F)cc(-c3ccc(OC)cc3)nc2c1Br,-5.7%,24.8,-13.1%,?,23.1µM*
CNc1nc(-c2ccccc2)c2sccc2n1,-14.8%,47.8,-3.9%,?,?
O=C(O)c1cc(N/N=C/c2ccncc2)ccc1Cl,20.1%,8.4,-2.3%,-10.3%,12.8%
CC(C)(C)NC(=O)C(c1ccc(O)cc1)N(C(=O)CCC(=O)Nc1nccs1)c1ccc(F)cc1 (stereo unspecified),-26.1%,19.5,2.2%,?,-23.5%
CCc1ccc(-n2c(C)cc(/C=N/NC(=O)c3ccncc3)c2C)cc1,-6.5%,6.3,-6.2%,?,13µM*
